Screening data (PubChem)
The sample as a whole holds a higher share of hits than the screen did.
14-3-3g Raf = modulators of 14-3-3 gamma protein binding, primary screen, biochemical, fluorescence polarization; 14-3-3 protein gamma (Homo sapiens), P61981; FP, 14-3-3gamma / TMR-pS259-Raf peptide binding; inhibition, % at 40 µM; actives 0.19% (n = 160,000); AID 422, 2006; in the data active means inhibition above about 30%;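 further: 0% = protein plus tracer without compound and 100% = blank with tracer alone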
Target sequence (P61981 whole entry, looked up): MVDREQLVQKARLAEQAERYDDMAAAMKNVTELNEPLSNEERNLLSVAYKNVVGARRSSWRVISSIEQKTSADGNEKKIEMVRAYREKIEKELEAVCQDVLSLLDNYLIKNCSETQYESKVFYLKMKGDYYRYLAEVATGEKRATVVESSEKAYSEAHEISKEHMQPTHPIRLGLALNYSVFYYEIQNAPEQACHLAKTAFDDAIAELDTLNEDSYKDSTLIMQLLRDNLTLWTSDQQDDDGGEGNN
The depositor's hits bear a star; + = active, no number; ! = repeats disagree.

SMILES | 14-3-3g Raf
CN1C(=S)SC(N(O)C(=O)Nc2ccccc2)C1(C)C (stereo unspecified) | 42.7*
CC1(C)CC(=O)C2=C(C1)Nc1cc(C(=O)c3ccccc3)ccc1NC2c1ccc([N+](=O)[O-])cc1 (stereo unspecified) | 0.3
CC1(C)C(N(O)C(=O)Nc2ccccc2)N(c2cccc(Cl)c2)C(=O)N1O (stereo unspecified) | -5.9
CC1=C(C(=O)Nc2ccc(Br)cn2)C(c2ccc([N+](=O)[O-])cc2)C2=C(CC(C)(C)CC2=O)N1 (stereo unspecified) | -3.5
CSC1=NC(c2ccc(C)cc2)=NCN1c1ccc([N+](=O)[O-])cc1 | -14.0
COc1ccc(CNC(=O)Cn2cc3c(n2)CCCCC3)cc1 | 2.2
OC(CN1CCCCC1)CN(c1ccccc1)c1ccccc1 (stereo unspecified) | -5.8
Cc1ccc(CNC(=O)c2ccc(N(C)S(=O)(=O)c3ccccc3)cc2)cc1 | 52.8*
Cc1cc(N2CC(C)CC(C)C2)nc2ccc(NC(=O)CCC(=O)N3CCCC(C)C3)cc12 (stereo unspecified) | -11.0
C#CCn1c2ccccc2c2ccccc21 | 57.8*
CC(C)OC(=O)c1ccc(NC(=O)CSc2nnnn2-c2ccc(Cl)cc2)cc1 | -22.7
CCCCC(=O)N1CCc2cc(OC)c(OC)cc2C1COc1cccc(C(F)(F)F)c1 (stereo unspecified) | -5.8
CN1c2ccccc2C(C)(C)C12C=Nc1c(ccc3ccccc13)O2 (stereo unspecified) | 83.9*
Cc1ccc(NS(=O)(=O)c2ccc3[nH]c(=O)c(=O)[nH]c3c2)cc1 | -8.6
CCOc1ccc(/C(O)=C2\C(=O)C(=O)N(c3nc(C)c(C(=O)OC)s3)C2c2ccc(C)cc2)cc1C (stereo unspecified) | -25.2
Cc1n[nH]c(C)c1CCOc1ccccc1C(C)C | -0.8
O=C(O)c1ccc2c(c1)C1C=CCC1C(c1ccccn1)N2 (stereo unspecified) | 62.2*
COc1cc(OC)c(C=Nc2cc([N+](=O)[O-])ccc2C)cc1Br | -5.3
O=C(NCc1ccccn1)C1CCN(S(=O)(=O)c2cnc[nH]2)CC1 | 58.7*!
O=C(CCCCCN1C(=O)c2ccccc2C1=O)Nc1ncn[nH]1 | -1.6
CCOc1ccc(C=Nc2cc([N+](=O)[O-])ccc2C)c(O)c1 | +
COc1ccc(Nc2c3c4c(c(Br)ccc4n(C)c2=O)C(=O)c2ccccc2-3)cc1 | -39.5
Cn1c(=O)c(N)c2c3c(cccc31)C(=O)c1ccccc1-2 | 108.9*
CCOC(=O)c1c(NC(=O)c2ccc(Cl)c([N+](=O)[O-])c2)sc(C(C)=O)c1C | -19.6
CN1c2c(ccc3ccccc23)C(C)(C)C12C=Cc1cc([N+](=O)[O-])ccc1O2 (stereo unspecified) | -364.7
SMILES | 14-3-3g Raf
CC(=O)C(CCC#N)(CCC#N)c1ccccc1 | -12.9
CCCCC(Sc1nc(C)cc(=O)[nH]1)C(=O)O (stereo unspecified) | 4.2
O=C(NCc1ccc(F)cc1)C(Sc1ccccc1)c1ccccc1 (stereo unspecified) | -0.7
O=C(NCc1ccccn1)C1CCN(S(=O)(=O)c2cccs2)CC1 | 7.9
O=C(COC(=O)c1c2c(nc3ccccc13)CCCC2)c1ccccc1 | -11.9
Cc1ccc(-c2nc3cc(N=Cc4cc(C)cc([N+](=O)[O-])c4O)ccc3o2)cc1 | 53.5*
COCCN1C(=O)c2ccccc2C(C(=O)Nc2ccc3c(c2)OCCO3)C1c1cn(C)c2ccccc12 (stereo unspecified) | -7.1
C=CCN(CC=C)S(=O)(=O)c1ccc(C(=O)N2CCc3ccccc32)cc1 | 1.5
OC(CCl)Cn1c2ccccc2c2ccccc21 (stereo unspecified) | 7.8
O=S(=O)(NCC1CC2C=CC1C2)c1ccc(F)cc1 (stereo unspecified) | -11.5
Cc1ccc(N=Cc2ccccc2O)c(C(=O)c2ccccc2)c1 | -2.3
Cc1cc(C=Nc2ccc(Br)cc2)c(O)c(Br)c1C | -149.2
Cc1cc(Cl)ccc1OCC(=O)NCc1ccc2c(c1)OCO2 | -0.8
COc1cc(C2CC(=O)C3=C(C2)Nc2ccccc2NC3c2cccc(OC)c2OC)cc(OC)c1OC (stereo unspecified) | -1.1
O=C(O)c1ccc(N2CCN(Cc3ccccc3)CC2)c([N+](=O)[O-])c1 | -6.9
c1ccc(CNc2ncnc3ccccc23)cc1 | -4.9
Cc1ccccc1NC(=O)c1ccccc1C | -1.5
O=C(c1ccc(Cn2c(=O)[nH]c3ccccc3c2=O)cc1)N(Cc1ccccc1)Cc1ccccc1 | -2.4
COC(=O)c1ccc(NC(=O)COc2cccc(C)c2)cc1 | -40.7
N#Cc1c(NC(=O)c2cc3nc(-c4ccco4)cc(C(F)(F)Cl)n3n2)sc2c1CCCCC2 | -3.7
Cc1ccc([N+](=O)[O-])cc1NC(=O)c1cccc([N+](=O)[O-])c1 | -2.2
CN1CCN(c2ccc([N+](=O)[O-])cc2S(=O)(=O)N2CCCC2)CC1 | 38.7*
CC1CCC2C(=O)N(c3ccc(N(C)Cc4ccccc4)c([N+](=O)[O-])c3)C(=O)C2C1 (stereo unspecified) | 37.8*
CCC(=O)N1c2ccccc2-c2nnc(SC)nc2OC1c1cccs1 (stereo unspecified) | 0.4
Nc1ccc(NCCO)c(N)c1 | 90.7*
SMILES | 14-3-3g Raf
CCOC(=O)c1cnc2c(C(F)(F)F)cccc2c1Nc1cccc(C(C)=O)c1 | -63.2
CC(C)CN1C(=O)C2C3CC4C5(C)CCCC(C)(C(=O)O)C5CCC4(C=C3C(C)C)C2C1=O (stereo unspecified) | 5.8
COc1ccccc1-n1nnnc1SCc1cc2c(cc1Br)OCO2 | 50.4*
O=C(O)c1ccc2c(c1)C1C=CCC1C(c1ccncc1)N2 (stereo unspecified) | -2.2
CC1CCC2C(=O)N(c3ccc(N(C)C4CCCCC4)c([N+](=O)[O-])c3)C(=O)C2C1 (stereo unspecified) | -1.4
COCCCn1c(=N)c(C(=O)NCc2ccccc2)cc2c(=O)n3ccccc3nc21 | -16.6
Cc1nc(Cl)c(C(=O)O)c(C)c1[N+](=O)[O-] | -1.2
COC(=O)CCCCCNc1ccc(C(=O)OC)cc1N | -11.6
Cc1ccc(N=Cc2cc(-c3ccccc3)oc2S)c(C)c1 | 90.3*
Cc1ccc(-c2nc3cc(N=Cc4cccc([N+](=O)[O-])c4O)ccc3o2)cc1C | -59.8
CCCCNc1ncc(C(C)=O)c2ccccc12 | 0.3
CCOC(=O)C1Nc2ccc(C(=O)O)cc2C2C=CCC12 (stereo unspecified) | -81.8
CCn1c(NC)nc2c1c(=O)n(C)c(=O)n2C | -4.5
CC1CC(=O)N(c2ccc(N(C)Cc3ccccc3)c([N+](=O)[O-])c2)C1=O (stereo unspecified) | -3.8
CC(=O)C(c1ccccc1)C(C#N)(C#N)C(C#N)C#N (stereo unspecified) | 66.5*
Clc1cc2c(cc1CSc1nnnn1-c1ccccc1)OCO2 | -1.1
O=C(Nc1cc([N+](=O)[O-])ccc1Cl)c1cccc2c(Br)cccc12 | 3.9
O=C(CSc1nc2c(cnn2-c2ccc(Cl)cc2)c(=O)[nH]1)N1CCCC1 | 12.6
O=c1c2cccnc2[nH]c(=S)n1CCN1CCN(c2ccccc2F)CC1 | -14.1
COc1ccc(NC(=O)CN(c2ccccc2OC)S(=O)(=O)c2ccc(C)cc2)cc1Cl | -12.2
COC(=O)c1ccc(N=Cc2c(OC(=O)c3cccc([N+](=O)[O-])c3)ccc3ccccc23)cc1 | 3.2
OCCN1CCN(CC#CCn2c3ccccc3c3ccccc32)CC1 | -1.5
O=C(Cn1cc2c(n1)CCCC2)NCc1ccccn1 | 66.6*
CCOc1ccc(NC(=O)C2CCN(S(=O)(=O)c3ccc(Br)cc3)CC2)cc1 | -4.6
CNc1cc(Nc2ccc(C)cc2)c2c3c(onc13)-c1ccccc1C2=O | -89.4
CC(=O)c1c2c3c(c(Br)ccc3n(C)c1=O)C(=O)c1ccccc1-2 | -1.3
NS(=O)(=O)c1ccc(N=C2NC(=O)C(CC(=O)Nc3ccc(Br)cc3)S2)cc1 (stereo unspecified) | -20.0
CCc1ccccc1NC(=O)c1cc(-c2ccc(Br)cc2)on1 | -9.3
